Key:
Experiment in all cases: log2 ratio of Biotin-Ahx-Ub-VS probe labelling (fragment/DMSO); higher = less target engagement (more negative = stronger competition), active = hit call of the paper (q ≤ 0.05, log2 ratio ≤ -1)
Details in all cases: compound concentration: 200 uM; treatment time: 3 h
USP19 = target: T1, USP19 (UniProt O94966)
T1 sequence (whole entry): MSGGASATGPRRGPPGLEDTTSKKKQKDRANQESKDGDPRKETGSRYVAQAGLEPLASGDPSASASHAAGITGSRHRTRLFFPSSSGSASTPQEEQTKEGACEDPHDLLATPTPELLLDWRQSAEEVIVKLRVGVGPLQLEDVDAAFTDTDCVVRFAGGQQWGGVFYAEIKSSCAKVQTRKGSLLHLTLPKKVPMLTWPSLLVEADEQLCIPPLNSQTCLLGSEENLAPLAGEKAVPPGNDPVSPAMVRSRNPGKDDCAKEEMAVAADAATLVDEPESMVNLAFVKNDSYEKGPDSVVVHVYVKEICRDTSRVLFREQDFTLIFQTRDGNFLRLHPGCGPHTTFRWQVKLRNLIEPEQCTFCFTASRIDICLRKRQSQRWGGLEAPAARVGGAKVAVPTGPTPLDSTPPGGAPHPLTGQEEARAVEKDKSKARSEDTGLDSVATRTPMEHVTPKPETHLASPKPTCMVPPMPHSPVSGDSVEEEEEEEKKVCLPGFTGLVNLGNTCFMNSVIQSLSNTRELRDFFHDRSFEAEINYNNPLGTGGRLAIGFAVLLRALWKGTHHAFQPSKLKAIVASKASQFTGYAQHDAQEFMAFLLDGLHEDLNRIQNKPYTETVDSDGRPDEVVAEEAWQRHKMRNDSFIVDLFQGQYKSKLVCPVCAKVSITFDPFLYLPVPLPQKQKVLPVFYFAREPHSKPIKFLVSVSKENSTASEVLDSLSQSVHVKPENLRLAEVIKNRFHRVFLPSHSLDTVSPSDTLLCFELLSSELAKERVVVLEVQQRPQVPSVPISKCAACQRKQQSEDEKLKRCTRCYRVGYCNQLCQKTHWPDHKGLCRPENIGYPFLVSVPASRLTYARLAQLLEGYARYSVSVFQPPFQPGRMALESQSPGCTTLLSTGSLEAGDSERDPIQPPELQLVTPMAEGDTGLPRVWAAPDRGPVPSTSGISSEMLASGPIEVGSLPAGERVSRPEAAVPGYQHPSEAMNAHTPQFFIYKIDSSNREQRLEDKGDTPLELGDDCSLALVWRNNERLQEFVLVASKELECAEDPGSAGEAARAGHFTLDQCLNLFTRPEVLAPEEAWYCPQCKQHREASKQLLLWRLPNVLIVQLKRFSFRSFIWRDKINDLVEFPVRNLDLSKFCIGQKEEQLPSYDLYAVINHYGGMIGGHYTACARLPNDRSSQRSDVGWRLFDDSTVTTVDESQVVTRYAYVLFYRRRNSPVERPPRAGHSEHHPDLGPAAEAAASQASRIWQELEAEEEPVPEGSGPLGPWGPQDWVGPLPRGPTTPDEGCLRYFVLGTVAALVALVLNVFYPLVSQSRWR
Summary of the method: (§1)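 Each value is an average log2 ratio of fragment to vehicle, tested by unpaired t-test. The underlying Spectronaut label-free quantities were global-median-normalised, and only proteins with ≥2 unique peptides were included. Triplicate HEK293T lysate samples (495 µg) were exposed to fragment at 200 µM or vehicle for 3 h, then to Biotin-Ahx-Ub-VS at 0.5 µM final for 1 h, before NeutrAvidin enrichment of labelled DUBs, LysC and trypsin digestion, and diaPASEF LC-MS/MS.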

USP22 = target: T2, USP22 (UniProt Q9UPT9)
T2 sequence (whole entry): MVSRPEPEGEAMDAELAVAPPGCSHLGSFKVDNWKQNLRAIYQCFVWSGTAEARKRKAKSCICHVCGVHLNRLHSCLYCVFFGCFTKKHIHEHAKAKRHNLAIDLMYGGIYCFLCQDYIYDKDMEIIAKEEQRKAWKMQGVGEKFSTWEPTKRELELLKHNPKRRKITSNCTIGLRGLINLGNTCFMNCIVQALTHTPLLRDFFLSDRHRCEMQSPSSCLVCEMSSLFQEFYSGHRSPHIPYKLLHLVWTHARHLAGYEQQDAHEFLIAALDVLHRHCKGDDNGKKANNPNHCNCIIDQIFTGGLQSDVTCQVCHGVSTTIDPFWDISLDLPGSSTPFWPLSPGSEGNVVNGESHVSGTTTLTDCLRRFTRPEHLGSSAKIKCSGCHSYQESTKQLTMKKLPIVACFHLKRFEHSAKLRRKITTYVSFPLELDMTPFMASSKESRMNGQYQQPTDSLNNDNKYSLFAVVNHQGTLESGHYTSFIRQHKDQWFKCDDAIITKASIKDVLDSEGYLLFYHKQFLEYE
Summary of the method: as §1

USP24 = USP24 (UniProt Q9UPU5)
Summary of the method: as §1

USP25 = target: T3, USP25 (UniProt Q9UHP3)
T3 sequence (whole entry): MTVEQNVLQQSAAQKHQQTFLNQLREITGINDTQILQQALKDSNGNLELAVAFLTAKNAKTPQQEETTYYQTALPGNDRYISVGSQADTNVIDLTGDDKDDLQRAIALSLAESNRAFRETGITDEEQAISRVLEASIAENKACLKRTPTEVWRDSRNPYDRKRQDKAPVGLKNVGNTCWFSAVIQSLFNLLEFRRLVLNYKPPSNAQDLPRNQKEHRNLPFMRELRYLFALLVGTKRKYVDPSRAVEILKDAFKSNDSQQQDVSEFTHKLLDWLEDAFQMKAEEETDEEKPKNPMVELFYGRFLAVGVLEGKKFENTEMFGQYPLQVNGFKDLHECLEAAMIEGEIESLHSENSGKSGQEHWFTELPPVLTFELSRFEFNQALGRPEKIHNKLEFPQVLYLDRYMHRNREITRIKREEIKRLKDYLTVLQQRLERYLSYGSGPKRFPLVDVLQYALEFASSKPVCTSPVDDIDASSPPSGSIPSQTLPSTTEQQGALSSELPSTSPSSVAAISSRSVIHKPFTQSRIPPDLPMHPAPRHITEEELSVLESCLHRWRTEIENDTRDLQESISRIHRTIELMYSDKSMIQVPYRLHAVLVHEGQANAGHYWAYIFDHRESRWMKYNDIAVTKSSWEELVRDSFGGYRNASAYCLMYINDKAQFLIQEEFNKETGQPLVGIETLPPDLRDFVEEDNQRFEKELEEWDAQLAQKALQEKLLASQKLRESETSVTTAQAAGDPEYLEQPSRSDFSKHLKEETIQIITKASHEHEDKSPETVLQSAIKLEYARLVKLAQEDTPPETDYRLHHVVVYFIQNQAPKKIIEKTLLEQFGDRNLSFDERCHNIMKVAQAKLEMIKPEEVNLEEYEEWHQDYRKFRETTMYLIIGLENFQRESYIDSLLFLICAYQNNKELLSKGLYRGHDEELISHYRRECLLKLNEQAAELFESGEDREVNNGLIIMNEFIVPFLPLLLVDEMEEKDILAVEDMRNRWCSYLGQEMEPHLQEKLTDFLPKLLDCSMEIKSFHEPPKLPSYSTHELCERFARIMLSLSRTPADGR
Summary of the method: as §1

USP28 = target: T4, USP28 (UniProt Q96RU2)
T4 sequence (whole entry): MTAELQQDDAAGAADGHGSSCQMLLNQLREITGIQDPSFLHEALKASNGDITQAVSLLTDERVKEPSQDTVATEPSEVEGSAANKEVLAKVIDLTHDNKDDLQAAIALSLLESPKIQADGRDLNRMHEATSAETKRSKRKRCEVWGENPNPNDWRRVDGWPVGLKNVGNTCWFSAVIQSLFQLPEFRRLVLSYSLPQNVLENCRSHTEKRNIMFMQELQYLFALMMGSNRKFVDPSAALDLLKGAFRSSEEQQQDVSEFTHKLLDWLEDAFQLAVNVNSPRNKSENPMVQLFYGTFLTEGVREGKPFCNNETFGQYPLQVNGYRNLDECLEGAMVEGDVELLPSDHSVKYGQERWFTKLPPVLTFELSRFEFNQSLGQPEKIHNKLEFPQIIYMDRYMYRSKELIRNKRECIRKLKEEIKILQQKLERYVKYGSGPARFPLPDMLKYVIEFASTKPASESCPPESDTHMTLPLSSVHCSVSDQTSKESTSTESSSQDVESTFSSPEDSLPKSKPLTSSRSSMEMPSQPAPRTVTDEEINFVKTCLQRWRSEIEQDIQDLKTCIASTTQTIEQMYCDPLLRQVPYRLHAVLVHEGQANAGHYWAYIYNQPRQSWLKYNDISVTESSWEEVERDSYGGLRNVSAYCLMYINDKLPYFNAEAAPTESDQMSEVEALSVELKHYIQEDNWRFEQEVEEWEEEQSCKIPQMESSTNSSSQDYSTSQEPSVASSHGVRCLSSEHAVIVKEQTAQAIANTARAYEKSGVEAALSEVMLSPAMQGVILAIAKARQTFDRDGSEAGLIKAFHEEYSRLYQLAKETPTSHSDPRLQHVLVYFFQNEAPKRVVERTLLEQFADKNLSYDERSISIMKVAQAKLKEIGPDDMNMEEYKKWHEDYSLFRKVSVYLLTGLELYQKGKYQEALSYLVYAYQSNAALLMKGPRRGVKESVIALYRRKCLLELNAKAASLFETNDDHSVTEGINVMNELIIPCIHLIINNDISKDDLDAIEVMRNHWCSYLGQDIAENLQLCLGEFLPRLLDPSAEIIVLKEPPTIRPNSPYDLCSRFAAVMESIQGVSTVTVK
Summary of the method: as §1

Measured: log2 ratio of Biotin-Ahx-Ub-VS probe labelling

Sequence of USP24 (Q9UPU5 whole entry): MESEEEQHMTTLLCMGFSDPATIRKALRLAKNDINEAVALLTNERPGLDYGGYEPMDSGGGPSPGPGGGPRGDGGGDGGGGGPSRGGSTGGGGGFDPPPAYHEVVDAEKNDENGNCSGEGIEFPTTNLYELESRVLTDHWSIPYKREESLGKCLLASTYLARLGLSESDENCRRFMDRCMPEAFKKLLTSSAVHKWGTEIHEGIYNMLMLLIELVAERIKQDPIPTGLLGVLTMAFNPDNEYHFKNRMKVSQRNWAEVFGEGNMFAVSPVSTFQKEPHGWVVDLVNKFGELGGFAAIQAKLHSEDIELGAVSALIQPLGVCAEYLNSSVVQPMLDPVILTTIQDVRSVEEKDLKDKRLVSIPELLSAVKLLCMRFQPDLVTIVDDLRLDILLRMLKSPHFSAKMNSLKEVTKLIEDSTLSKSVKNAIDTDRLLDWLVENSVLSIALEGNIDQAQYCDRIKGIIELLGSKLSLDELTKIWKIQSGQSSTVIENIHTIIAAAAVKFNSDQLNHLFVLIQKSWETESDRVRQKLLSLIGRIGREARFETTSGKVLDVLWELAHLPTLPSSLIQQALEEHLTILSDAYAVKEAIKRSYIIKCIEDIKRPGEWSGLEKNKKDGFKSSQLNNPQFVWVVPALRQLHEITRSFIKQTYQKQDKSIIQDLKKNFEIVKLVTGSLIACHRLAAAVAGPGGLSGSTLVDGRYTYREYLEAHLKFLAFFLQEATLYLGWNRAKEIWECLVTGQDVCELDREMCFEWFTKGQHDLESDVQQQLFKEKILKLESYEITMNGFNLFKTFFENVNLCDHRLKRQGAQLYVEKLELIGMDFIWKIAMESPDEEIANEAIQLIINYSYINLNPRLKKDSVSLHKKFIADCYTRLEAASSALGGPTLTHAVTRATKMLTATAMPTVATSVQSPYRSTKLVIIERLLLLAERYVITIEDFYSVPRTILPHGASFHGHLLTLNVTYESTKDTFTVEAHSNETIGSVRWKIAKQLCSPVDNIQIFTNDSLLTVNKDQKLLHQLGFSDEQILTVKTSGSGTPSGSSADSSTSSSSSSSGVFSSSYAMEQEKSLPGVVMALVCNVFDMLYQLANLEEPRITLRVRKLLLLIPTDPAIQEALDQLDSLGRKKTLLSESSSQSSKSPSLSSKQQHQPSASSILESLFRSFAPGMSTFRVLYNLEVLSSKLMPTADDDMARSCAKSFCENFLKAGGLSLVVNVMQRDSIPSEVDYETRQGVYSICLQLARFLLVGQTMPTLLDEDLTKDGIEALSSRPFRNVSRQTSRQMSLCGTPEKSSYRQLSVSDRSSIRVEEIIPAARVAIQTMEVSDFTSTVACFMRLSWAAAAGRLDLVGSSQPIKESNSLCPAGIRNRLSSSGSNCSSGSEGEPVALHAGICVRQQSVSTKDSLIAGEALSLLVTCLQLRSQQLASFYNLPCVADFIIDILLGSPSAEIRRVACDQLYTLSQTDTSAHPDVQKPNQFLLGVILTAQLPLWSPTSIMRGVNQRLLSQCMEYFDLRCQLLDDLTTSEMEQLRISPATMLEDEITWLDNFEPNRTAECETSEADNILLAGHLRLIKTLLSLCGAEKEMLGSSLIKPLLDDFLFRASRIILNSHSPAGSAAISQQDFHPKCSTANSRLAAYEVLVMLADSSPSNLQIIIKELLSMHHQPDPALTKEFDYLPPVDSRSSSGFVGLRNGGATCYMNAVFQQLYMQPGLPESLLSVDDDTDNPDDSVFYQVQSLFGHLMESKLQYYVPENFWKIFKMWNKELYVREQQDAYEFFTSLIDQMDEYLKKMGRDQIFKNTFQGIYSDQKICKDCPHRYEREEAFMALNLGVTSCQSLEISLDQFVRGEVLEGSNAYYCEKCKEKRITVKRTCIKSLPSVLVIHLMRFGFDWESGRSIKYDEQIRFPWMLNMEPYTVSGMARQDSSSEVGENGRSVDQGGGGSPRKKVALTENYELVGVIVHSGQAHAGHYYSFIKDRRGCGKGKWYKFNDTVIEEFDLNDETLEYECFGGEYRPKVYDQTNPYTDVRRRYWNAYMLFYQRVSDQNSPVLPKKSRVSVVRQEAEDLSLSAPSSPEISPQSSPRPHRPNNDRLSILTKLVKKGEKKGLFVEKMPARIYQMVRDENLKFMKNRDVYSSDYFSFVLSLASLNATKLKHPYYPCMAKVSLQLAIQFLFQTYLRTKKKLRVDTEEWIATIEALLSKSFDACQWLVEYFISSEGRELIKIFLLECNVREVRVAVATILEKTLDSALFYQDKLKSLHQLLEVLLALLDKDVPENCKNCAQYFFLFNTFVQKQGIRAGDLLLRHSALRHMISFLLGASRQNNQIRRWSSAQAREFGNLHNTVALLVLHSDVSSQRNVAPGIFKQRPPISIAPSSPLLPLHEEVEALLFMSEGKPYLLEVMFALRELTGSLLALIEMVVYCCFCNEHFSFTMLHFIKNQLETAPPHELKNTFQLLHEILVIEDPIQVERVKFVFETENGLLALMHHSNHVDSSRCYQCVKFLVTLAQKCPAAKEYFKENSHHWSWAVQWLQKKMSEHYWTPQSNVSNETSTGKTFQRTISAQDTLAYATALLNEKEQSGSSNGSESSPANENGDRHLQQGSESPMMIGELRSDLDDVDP

CNC(=O)Cn1cc(NC(=O)CCl)cn1
inactive: USP19 -0.0937 | USP22 -0.0499 | USP24 -0.146 | USP25 -0.172 | USP28 -0.486

From the supplement of paper PMC11732987, “Enantioselective OTUD7B fragment discovery through chemoproteomics screening and high-throughput optimisation” (Communications Chemistry, 2025)
